# Screens: PubChem, National Center for Advancing Translational Sciences (NCATS)
# G9a inh = G9a (human) methyltransferase inhibition | Q96KQ7 | G9a H3K9 monomethylation, AlphaScreen, 2 h | Potency, µM (series often up to 102 µM), for inactives: top-dose activity, negative = inhibition, hits mostly inhibitors | hit rate 8.8% among 350,000 | AID 504332; also: % is scaled to controls: 0 for no effect and ±100 for the full control effect; nearly all actives have a fitted effect of over 75% in size
# Target sequence (Q96KQ7 913-1193 limits assumed): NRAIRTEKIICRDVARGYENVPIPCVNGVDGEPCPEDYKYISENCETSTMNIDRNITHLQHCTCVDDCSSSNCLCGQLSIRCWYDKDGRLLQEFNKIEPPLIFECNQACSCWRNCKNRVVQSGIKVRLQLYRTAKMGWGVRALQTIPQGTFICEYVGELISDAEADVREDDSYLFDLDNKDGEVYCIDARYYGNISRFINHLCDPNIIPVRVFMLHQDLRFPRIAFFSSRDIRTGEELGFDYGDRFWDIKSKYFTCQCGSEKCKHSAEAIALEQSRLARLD
#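 Enzyme 20 nM + cpd, 15 min RT; add b-H3K9 pep 500 nM / SAM 20 uM; 2 h RT; anti-H3K9me1 Ab 0.5 ug/mL + SA donor / anti-rabbit acceptor beads 20 ug/mL each, 10 min; AlphaScreen read.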
# HP1b chromo inh = blocks HP1-beta chromodomain binding to methylated histone tails; P83916; hit rate 0.56% among 390,000; AlphaScreen HP1-beta / biotin-H3K9me3 peptide binding; Potency, µM (highest dose often 114 µM), inactives show at the highest dose activity change, negative = inhibition, most hits filed as inhibitors; also: nearly all actives have a fitted effect of over 70% in size
# Target sequence (P83916 whole entry, looked up): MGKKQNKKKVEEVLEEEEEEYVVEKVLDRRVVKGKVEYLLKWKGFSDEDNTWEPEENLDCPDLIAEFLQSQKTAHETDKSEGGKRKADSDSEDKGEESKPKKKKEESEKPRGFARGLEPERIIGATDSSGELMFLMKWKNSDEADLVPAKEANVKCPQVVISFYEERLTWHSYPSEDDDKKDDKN
#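 Compound inhibition of the preformed complex between 50 nM HP1-beta and 50 nM biotinylated H3K9me3 peptide was read by AlphaScreen. Buffer was PBS pH 7.4 with 0.01% Tween-20. Incubations ran 30 min at room temperature, with 10 ug/mL donor/acceptor beads.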
# Sfp inh = inhibitors of Bacillus subtilis Sfp phosphopantetheinyl transferase. Biochemical Sfp PPTase activity, qHTS. Potency, µM, for inactives: largest response in the series, negative = inhibition, hits mostly inhibitors. hit rate 3.5% among 310,000. AID 1490;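 also: the enzyme is Sfp with the accession as filed and its product quenches rhodamine fluorescence; 0% = enzyme reaction without inhibitor and -100% = no enzyme wells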
#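 With Hepes-Na pH 7.6 buffer containing 10 mM MgCl2, Sfp (15 nM) modified BHQ-2-YbbR (12.5 uM) using rhodamine-CoA (5 uM). Two reads 30 minutes apart at 525/598 nm yielded each well's rate.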
# BAZ2B inh = blocks human BAZ2B; AID 504333; hit rate 4.4% among 360,000; AlphaScreen BAZ2B-H3K14Ac peptide displacement; Potency, µM (doses to about 114 µM), for inactives: top-dose activity change, negative = inhibition, most hits filed as inhibitors; also: % is scaled to controls: 0 for no effect and ±100 for the full control effect; nearly all actives have a fitted effect of over 60% in size
#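 BAZ2B (50 nM) with biotin-H3(5-23)K14Ac peptide (50 nM) in PBS pH 7.4, 0.01% Tween-20, preformed 30 min, then compound 30 min at room temperature; top concentration 110uM. AlphaScreen streptavidin donor/nickel chelate acceptor beads (10 ug/mL final), 20 min dark, signal read.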
# JMJD2A Tudor inh = JMJD2A Tudor domain (human) inhibition; O75164; AlphaScreen JMJD2A-Tudor / H3K4me3 peptide binding; Potency, µM (highest dose often 114 µM), for inactives: at the top dose activity change, negative = inhibition, most hits filed as inhibitors; hit rate 4.4% among 390,000; also: % is scaled to controls: 0 for no effect and ±100 for the full control effect; nearly all actives have a fitted effect of over 50% in size
# PLK1 PBD inh = blocks phosphopeptide binding to human PLK1 polo-box domain; AID 720504; hit rate 2.8% among 360,000; Potency, µM, without a hit: max response, negative = inhibition, most hits filed as inhibitors; Plk1 PBD binding of FITC phosphopeptide, fluorescence polarization; also: series mostly up to about 57 µM; % is scaled to controls: 0 for no effect and ±100 for the full control effect; nearly all actives have a fitted effect of over 65% in size
# Active calls of the source: *; ? = inconclusive; · = no result given; ! = not active in a repeat; [ ] = dose if it differs, or a comment. A selection: hits, their analogues and other compounds. The true share with any hit is near 12%. Calls follow the shape of the dose curve; as a rule, active = well fitted curve in the direction sought with a large enough effect; inconclusive = small, poorly fitted or top-dose-only effect, or another doubt; inactive = no such curve, though single readings can be large; an effect the other way counts as inactive or inconclusive. Potency is read from the fitted curve at half-maximal effect.
SMILES,G9a inh,HP1b chromo inh,Sfp inh,BAZ2B inh,JMJD2A Tudor inh,PLK1 PBD inh
CCOc1ccccc1N1CC(C(=O)NC2CCCCCC2)CC1=O (stereo not given),·,20%,·,·,-11%,-9%
CCSc1cnn(-c2ccccc2)c(=O)c1SCC,12%[59 µM],18%,8%,-3%,-8%,4%
CCOn1c(=O)c(-c2ccc(Cl)cc2)[n+]([O-])c2ccccc21,-22%,-8%,-2%,39%,?,21µM*
O=C(CN1C(=O)NC(Cc2c[nH]c3ccccc23)C1=O)Nc1cccc(S(=O)(=O)N2CCCCCC2)c1 (stereo not given),?,-14%,15%,?,?,-2%
O=C(O)COc1ccc(/C=C/C(=O)c2ccc(C3CCCCC3)cc2)cc1,22µM*,-2%,-11%,-16%,-34%,24µM*
CN1CCN(c2ccccc2NC(=O)c2ccc(-c3ccc(Br)cc3)o2)CC1,·,11%,-9%,?,-17%,0%
CCOc1ccccc1Nc1sc(C(=O)c2ccc(Cl)cc2)c(N)c1S(=O)(=O)c1ccccc1,14%[59 µM],20%,·,-1%,-16%,·
COc1ccc2[nH]cc(CCNc3nc(-c4ccccc4CN(C)C)nc4ccccc34)c2c1,·,·,-20%,·,·,·
FC(F)(F)c1cnc(-c2cnc(-c3ccccn3)nc2)c(Cl)c1,50µM*,35%,7%,?,-12%[11.4 µM],-10%
O=C(CCn1cnc2ccccc21)N/N=C/c1ccccc1O,45%[59 µM],6%,2%,6%,-16%,8.4µM*
COc1cc(/C=C2/C(=N)N3N=C(CC(=O)N4CCOCC4)SC3=NC2=O)ccc1OC(C)c1ccccc1 (stereo not given),-12%,10%,24%,-21%,-29%,?
COc1ccc(C(=O)/C=C2/C(=O)Nc3ccccc32)c(OC)c1,-41%[12.7 µM],-33%,56µM*,?,-22%,?
COC(=O)c1ccc2c(=O)n(CCCN3CCCC3=O)c(=S)[nH]c2c1,-30%[12.7 µM],27%,-15%,71µM*,?,-7%
COc1cccc(NC(=O)[C@H](CC(C)C)NC(=O)[C@@H]2Cc3ccccc3CN2)c1,17%[0.0925 µM],4%,3%,?,79µM*,-16%
CN(C(=O)Nc1ccc(Cl)c(Cl)c1)c1ccccc1C(=O)O,56µM*,7%,-25%,-12%,5%,-6%
O=S1(=O)CC=C(CSC(=S)NC2CCS(=O)(=O)C2)C1 (stereo not given),45µM*,60%,?,-11%,-1%,?
NC(=O)c1ncn([C@@H]2O[C@H](CO)[C@@H](O)[C@H]2O)c1O,25µM*!,32%,-5%,-17%,-19%,-10%
CCN1/C(=C\c2ccc3cc(C)ccc3[n+]2CC)Sc2cc(C)c(C)cc21,20µM*,?,18µM*,·,?,0%
Cc1nnc(SCC(=O)Nc2cc(S(C)(=O)=O)ccc2Cl)n1Cc1ccccc1,44%,24%,15%,-2%,-3%,-2%
Cc1ccc(S(=O)(=O)Cn2nnnc2C(C(C)C)N2CCc3ccccc3C2)cc1 (stereo not given),?,3%,-29%,?,28µM*,?
O=C1CCC/C(=N/Nc2ccc(Cl)cc2)C1,4.5µM*,?,20µM*,45µM*,45µM*,30µM*
CCCCc1ccc(NC(=O)Cn2nnc3sc4c(c3c2=O)CCC(C)C4)cc1 (stereo not given),1%[59 µM],24%,·,-8%,-18%,·
CCN(CC)S(=O)(=O)c1cccc(C(=O)N/N=C/c2ccc(O)c(O)c2O)c1,1.8µM*,?,-106%,40µM*,?,8.4µM*
O=C(O)c1ccc(C(=O)O)c(C(=O)c2ccc(NC(=O)c3ccccc3)cc2)c1,-7%,44%,9%,6%,-5%,1%
O=C1CCC(C(=O)OCC(=O)Nc2ccc(Cl)cc2C(F)(F)F)=NN1,·,31%,·,·,7%,-18%
COc1ccc(C2=NS(=O)(=O)N(C)C(C(=O)Nc3ccc(F)cc3F)=C2)cc1,?,3%,2%,-35%,-27%,-7%
O=[N+]([O-])c1cccc(C(=NCc2ccccc2)NO)c1,-5%,22%,-5%,-34%,-8%,1%
Cc1c(C(=O)OCC(=O)NC2CC2)oc2ccc(Br)cc12,1%,-5%,·,0%,-13%,-6%
